{
  "source": "PubChem BioAssay (NCI)",
  "note": "This is part of a sample that, as a whole, favours compounds with a hit. Of some 83,000 tested, about 20% had one in any assay.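 Each cell line was grown in a 96-well plate and treated with one concentration of compound for 48 hours. Values below 10 were considered active.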 Unmarked numbers belong to inactive results. The source made the active and inactive calls.",
  "data": [
    {"tested_on": "T-47D breast", "experiment": "NCI-60 one-dose screen, 48 h (100 = growth as untreated, 0 = no growth, -100 = all killed)", "conditions": "10 µM unless noted", "values": [
      {"smiles": "CN1CCN(c2cc(Nc3cc(C4CC4)[nH]n3)nc(Nc3ccc(CC(=O)NCc4cccc(F)c4)cc3)n2)CC1", "growth": "64.5%"},
      {"smiles": "O=C(Nc1cccc2ccccc12)NC1CC1", "growth": "91.5%"},
      {"smiles": "CN(C)CC(C)(C)C(=O)/C=C/c1ccccc1", "growth": "-30.8% [25 µM] (active)"},
      {"smiles": "COc1ccc(-c2nn(-c3cccc(Cl)c3)cc2-c2cc(-c3ccc(Br)cc3)nc(N)n2)cc1", "growth": "66.2%"},
      {"smiles": "COc1cc2c(c(OC)c1OC)CCC(c1cccc(NC(=O)c3ccc(Br)cc3)c1)O2", "note": "(stereo unspecified)", "growth": "40.4%"},
      {"smiles": "CCOC(=O)C#Cc1c(C(=O)OCC)nnn1Cc1ccc([N+](=O)[O-])cc1", "growth": "23.8%"},
      {"smiles": "O=C(N/N=C/c1c(Cl)cccc1Cl)c1cccnc1Nc1cccc(C(F)(F)F)c1", "growth": "15.7%"},
      {"smiles": "C#COc1cccc(Nc2c(C#N)cnc3ncc(NC(=O)CCl)cc23)c1", "growth": "4.8% [6.25 µM] (active)"},
      {"smiles": "CC(C)(Sc1cc(C(C)(C)C)c(O)c(C(C)(C)C)c1)Sc1cc(C(C)(C)C)c(OC(=O)CCCC(=O)O)c(C(C)(C)C)c1", "growth": "36.6%"},
      {"smiles": "COc1c(B(O)O)cccc1-c1cc(C)c2c(ccc3[nH]ncc32)n1", "growth": "84.1%"},
      {"smiles": "CCOC(=O)C1=C(N)Oc2c(sc3c(F)cccc23)C1c1ccc(O)cc1", "note": "(stereo unspecified)", "growth": "26.5%"},
      {"smiles": "OCCn1cc(-c2nc(-c3c[nH]c4ncccc34)cs2)c2cc(F)ccc21", "growth": "35.2%"},
      {"smiles": "O=C(/C=C/c1cccs1)Nc1ncc(Cc2ccccc2F)s1", "growth": "23.8%"},
      {"smiles": "COc1ccc(CN2c3ccccc3Sc3ccccc32)cc1F", "growth": "49.7%"},
      {"smiles": "CCN1C(=O)N(CC)C2C1NN=c1s/c(=C\\c3ccccc3F)c(=O)n12", "note": "(stereo unspecified)", "growth": "55.2%"},
      {"smiles": "CS(=O)(=O)Nc1cncc(-c2ccc3ncnc(Nc4cncc(Cl)c4)c3c2)c1", "growth": "2.52% (active)"},
      {"smiles": "C1CN(SSN2CCOCC2)CCO1", "growth": "-24.8% [100 µM] (active)"},
      {"smiles": "CS(=O)(=O)c1ccc(-c2cnn3ccc(-c4cccc(S(=O)(=O)C5CC5)c4)nc23)cc1", "growth": "-6.07% (active)"},
      {"smiles": "CN1C(=O)/C(=C\\c2nc([P+](c3ccccc3)(c3ccccc3)c3ccccc3)c(N3CCOCC3)o2)SC1=S", "growth": "79.4%"},
      {"smiles": "C=C(C)[C@@H]1CCC[C@]2(COS(=O)(=O)c3ccc(C)cc3)CC[C@]3(C)[C@@H](CC[C@@H]4[C@@]5(C)CCCNC(C)(C)[C@@H]5CC[C@]43C)[C@@H]12", "growth": "59.6%"},
      {"smiles": "Clc1ccc2c(c1)C(c1c[nH]c3ccccc13)(c1c[nH]c3ccccc13)CCO2", "growth": "-3.57% (active)"},
      {"smiles": "O=C(NCCNc1nccc(Nc2ccc(S(=O)(=O)Nc3ccccn3)cc2)n1)c1cccc([N+](=O)[O-])c1", "growth": "89%"},
      {"smiles": "COc1cc2ncnc(Nc3ccc(S(=O)(=O)Nc4cc(C)on4)cc3)c2cc1OCCCN1CCN(c2ccc(F)cc2)CC1", "growth": "89.6%"},
      {"smiles": "CN(C)CC1CCC(CN(C)C)C1=O", "note": "(stereo unspecified)", "growth": "106%"},
      {"smiles": "N#CC1=C(N)Oc2c(ccc3ccccc23)C1c1ccccc1", "note": "(stereo unspecified)", "growth": "63.5%"},
      {"smiles": "Cc1ccc(NC(=O)c2sc3nc(C)c(Br)c(C)c3c2N)cc1", "growth": "61.9%"}
    ]}
  ]
}
